Assay results taken from PubChem BioAssay AID1159580 (chemical genetic matrix, 2015).
Hit rate of the full screen: of about 5,500 compounds, about 2,000 (36%) were called active. Another 18% or so got no clear call; they are omitted. Rule as the data show it: active = normalized growth mostly below about 0.91 (no sharp cut-off); inconclusive = no clear call, values can overlap the other calls; inactive = mostly above about 0.92. Some of the results follow.

Assay: chemical genetic growth profiling, strain panel (AID 1159580);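 also: tested at 20 µM; growth read once vehicle control cultures reached saturation at 30 °C; 1 = growth at the plate median or of vehicle wells; lower values mean less growth of the strain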
Settings: S. cerevisiae deletion strains, growth OD
[1] = locus YAL021C, strain ccr4, stronger effect = lower value
[2] = locus YAL026C, strain drs2, stronger effect = lower value
[3] = locus YAL030W, strain snc1, stronger effect = lower value
[4] = locus YBL061C, strain skt5, stronger effect = lower value
[5] = locus YBR009C, strain hhf1, stronger effect = lower value
[6] = locus YBR023C, strain chs3, stronger effect = lower value
[7] = locus YBR171W, strain sec66, stronger effect = lower value
[8] = locus YBR231C, strain swc5, stronger effect = lower value
[9] = locus YBR279W, strain paf1, stronger effect = lower value
[10] = locus YCL011C, strain gbp2, stronger effect = lower value
[11] = locus YCL016C, strain dcc1, stronger effect = lower value
[12] = locus YCL069W, strain vba3, stronger effect = lower value
[13] = locus YCR088W, strain abp1, stronger effect = lower value
[14] = locus YDL005C, strain med2, stronger effect = lower value
[15] = locus YDL040C, strain nat1, stronger effect = lower value
[16] = locus YDR001C, strain nth1, stronger effect = lower value
[17] = locus YDR069C, strain doa4, stronger effect = lower value
[18] = locus YDR137W, strain rgp1, stronger effect = lower value
[19] = locus YDR159W, strain sac3, stronger effect = lower value
[20] = locus YDR297W, strain sur2, stronger effect = lower value
[21] = locus YDR334W, strain swr1, stronger effect = lower value
[22] = locus YDR335W, strain msn5, stronger effect = lower value
[23] = locus YDR392W, strain spt3, stronger effect = lower value
[24] = locus YEL003W, strain gim4, stronger effect = lower value
[25] = locus YEL037C, strain rad23, stronger effect = lower value
[26] = locus YEL061C, strain CIN8 (second series), stronger effect = lower value
[27] = locus YER015W, strain faa2, stronger effect = lower value
[28] = locus YER016W, strain bim1, stronger effect = lower value
[29] = locus YER111C, strain swi4, stronger effect = lower value
[30] = locus YER155C, strain BEM2 (second series), stronger effect = lower value
[31] = locus YFR010W, strain ubp6, stronger effect = lower value
[32] = locus YGL167C, strain pmr1, stronger effect = lower value
[33] = locus YGL173C, strain kem1, stronger effect = lower value
[34] = locus YGL227W, strain vid30, stronger effect = lower value
[35] = locus YGL240W, strain doc1, stronger effect = lower value
[36] = locus YGL253W, strain hxk2, stronger effect = lower value
[37] = locus YHR013C, strain ard1, stronger effect = lower value
[38] = locus YHR027C, strain rpn1, stronger effect = lower value
[39] = locus YHR030C, strain SLT2, stronger effect = lower value
[40] = locus YHR079C, strain IRE1, stronger effect = lower value
[41] = locus YHR142W, strain chs7, stronger effect = lower value
[42] = locus YJL092W, strain hpr5, stronger effect = lower value
[43] = locus YJL095W, strain BCK1 (second series), stronger effect = lower value
[44] = locus YJL095W, strain BCK1, stronger effect = lower value
[45] = locus YJL115W, strain asf1, stronger effect = lower value
[46] = locus YJL129C, strain trk1, stronger effect = lower value
[47] = locus YJL154C, strain vps35, stronger effect = lower value
[48] = locus YJL164C, strain tpk1, stronger effect = lower value
[49] = locus YJL166W, strain qcr8, stronger effect = lower value
[50] = locus YJL187C, strain SWE1, stronger effect = lower value
[51] = locus YJR066W, strain TOR1, stronger effect = lower value
[52] = locus YKL160W, strain elf1, stronger effect = lower value
[53] = locus YKR026C, strain gcn3, stronger effect = lower value
[54] = locus YKR091W, strain srl3, stronger effect = lower value
[55] = locus YLL001W, strain dnm1, stronger effect = lower value
[56] = locus YLL026W, stronger effect = lower value
[57] = locus YLL041C, strain sdh2, stronger effect = lower value
[58] = locus YLR027C, strain aat2, stronger effect = lower value
[59] = locus YLR113W, strain HOG1, stronger effect = lower value
[60] = locus YLR221C, strain rsa3, stronger effect = lower value
[61] = locus YLR258W, strain gsy2, stronger effect = lower value
[62] = locus YLR262C, strain YPT6 (second series), stronger effect = lower value
[63] = locus YLR320W, strain mms22, stronger effect = lower value
[64] = locus YLR342W, strain FKS1, stronger effect = lower value
[65] = locus YLR357W, strain rsc2, stronger effect = lower value
[66] = locus YLR370C, strain arc18, stronger effect = lower value
[67] = locus YLR384C, strain iki3, stronger effect = lower value
[68] = locus YML120C, strain ndi1, stronger effect = lower value
[69] = locus YMR058W, strain fet3, stronger effect = lower value
[70] = locus YMR125W, strain sto1, stronger effect = lower value
[71] = locus YMR129W, stronger effect = lower value
[72] = locus YMR205C, strain PFK2, stronger effect = lower value
[73] = locus YMR231W, strain pep5, stronger effect = lower value
[74] = locus YNL071W, strain lat1, stronger effect = lower value
[75] = locus YNL183C, strain NPR1, stronger effect = lower value
[76] = locus YNL209W, strain ssb2, stronger effect = lower value
[77] = locus YNL248C, strain rpa49, stronger effect = lower value
[78] = locus YNL322C, strain KRE1 (second series), stronger effect = lower value
[79] = locus YNR049C, strain mso1, stronger effect = lower value
[80] = locus YOR001W, strain rrp6, stronger effect = lower value
[81] = locus YOR070C, strain gyp1, stronger effect = lower value
[82] = locus YOR080W, strain dia2, stronger effect = lower value
[83] = locus YOR083W, strain WHI5, stronger effect = lower value
[84] = locus YOR106W, strain vam3, stronger effect = lower value
[85] = locus YOR231W, strain MKK1, stronger effect = lower value
[86] = locus YOR265W, strain rbl2, stronger effect = lower value
[87] = locus YOR270C, strain vph1, stronger effect = lower value
[88] = locus YOR290C, strain snf2, stronger effect = lower value
[89] = locus YPL051W, strain arl3, stronger effect = lower value
[90] = locus YPL078C, strain atp4, stronger effect = lower value
[91] = locus YPL106C, strain sse1, stronger effect = lower value
[92] = locus YPL240C, strain hsp82, stronger effect = lower value
[93] = locus YPL256C, strain CLN2, stronger effect = lower value

Measured: normalized growth

O=c1ccc2ccc(O)c(O)c2o1
inactive: [1] 1.01 | [2] 1.01 | [3] 1.01 | locus YAL040C, strain CLN3, stronger effect = lower value 0.995 | [4] 1 | [5] 1 | [6] 1 | [7] 1 | [8] 0.98 | [9] 1.01 | [10] 1.03 | [11] 0.996 | locus YCL061C, strain MRC1 (second series), stronger effect = lower value 0.999 | [12] 1.01 | [13] 1.01 | [14] 1 | [15] 1.01 | [16] 1.02 | [17] 0.982 | [18] 0.982 | locus YDR150W, strain NUM1, stronger effect = lower value 0.998 | [19] 0.966 | locus YDR195W, strain ref2 0.989 | [20] 1 | [21] 1.01 | [22] 1.02 | locus YDR363W, strain ESC2, stronger effect = lower value 0.961 | [23] 0.934 | [24] 1 | [25] 1.01 | [26] 1.01 | locus YER002W, strain NOP16, stronger effect = lower value 0.996 | [27] 0.999 | [28] 1.02 | [29] 0.999 | [30] 1 | [31] 1.01 | [32] 1.01 | [33] 1 | [34] 1.01 | [35] 0.986 | [36] 1.03 | locus YGR078C, strain PAC10, stronger effect = lower value 0.994 | locus YGR229C, strain SMI1, stronger effect = lower value 1.03 | [37] 0.997 | [38] 1 | [39] 0.98 | [40] 0.96 | [41] 1.05 | [42] 1.01 | [43] 1 | [44] 0.978 | [45] 1.01 | [46] 0.999 | [47] 1.01 | [48] 1 | [49] 1.02 | [50] 1.02 | [51] 0.924 | locus YJR075W, strain HOC1, stronger effect = lower value 1.05 | [52] 1 | [53] 1.01 | [54] 1.01 | [55] 0.996 | [56] 1 | [57] 1.01 | [58] 0.993 | [59] 1.01 | [60] 0.991 | [61] 1.01 | [62] 1.02 | [63] 1.01 | [64] 1.01 | [65] 1 | [66] 1.01 | [67] 0.981 | [68] 1 | [69] 1.01 | [70] 1 | [71] 1.01 | [72] 1.01 | [73] 0.998 | locus YMR307W, strain GAS1, stronger effect = lower value 1.03 | [74] 1.02 | locus YNL153C, strain GIM3, stronger effect = lower value 1.2 | locus YNL175C, strain NOP13, stronger effect = lower value 0.974 | [75] 0.94 | locus YNL197C, strain WHI3, stronger effect = lower value 0.979 | [76] 0.994 | locus YNL224C, strain SQS1, stronger effect = lower value 0.99 | [77] 1.04 | [78] 0.994 | [79] 0.999 | [80] 0.979 | [81] 0.991 | [82] 0.986 | locus YOR083W, strain WHI5 (second series), stronger effect = lower value 1.02 | [83] 0.999 | [84] 0.99 | [85] 0.966 | [86] 1.01 | [87] 1 | [88] 0.98 | [89] 1 | [90] 1.01 | [91] 0.967 | [92] 1.01 | [93] 0.989

O=C1c2ccccc2C(=O)c2c(O)c(O)cc(O)c21
active: [1] 0.105 | [2] 0.209 | [3] 0.471 | [4] 0.403 | [5] 0.415 | [6] 0.35 | [7] 0.541 | [8] 0.228 | [9] 0.478 | [10] 0.436 | [11] 0.492 | locus YCL061C, strain MRC1, stronger effect = lower value 0.503 | [12] 0.426 | [13] 0.548 | [14] 0.114 | [15] 0.639 | [16] 0.583 | [17] 0.22 | [18] 0.136 | [19] 0.475 | locus YDR195W, strain ref2 0.766 | [20] 0.47 | [21] 0.206 | [22] 0.386 | [23] 0.164 | [24] 0.392 | [25] 0.421 | [26] 0.494 | [27] 0.323 | [28] 0.505 | [29] 0.223 | [30] 0.248 | [31] 0.412 | [32] 0.212 | [33] 0.193 | [34] 0.627 | [35] 0.383 | [36] 0.262 | [37] 0.293 | [38] 0.268 | [39] 0.183 | [40] 0.202 | [41] 0.242 | [42] 0.529 | [43] 0.121 | [44] 0.192 | [45] 0.431 | [46] 0.396 | [47] 0.489 | [48] 0.339 | [49] 0.327 | [50] 0.434 | [51] 0.174 | [52] 0.507 | [53] 0.665 | [54] 0.648 | [55] 0.39 | [56] 0.444 | [57] 0.584 | [58] 0.435 | [59] 0.199 | [60] 0.414 | [61] 0.455 | [62] 0.141 | [63] 0.266 | [64] 0.443 | [65] 0.534 | [66] 0.293 | [67] 0.401 | [68] 0.334 | [69] 0.33 | [70] 0.699 | [71] 0.557 | [72] 0.356 | [73] 0.296 | [74] 0.306 | [75] 0.159 | [76] 0.252 | [77] 0.336 | [78] 0.424 | [79] 0.489 | [80] 0.446 | [81] 0.439 | [82] 0.435 | [83] 0.399 | [84] 0.193 | [85] 0.197 | [86] 0.447 | [87] 0.165 | [88] 0.282 | [89] 0.168 | [90] 0.344 | [91] 0.491 | [92] 0.497 | [93] 0.228
